Screening data: PubChem, National Center for Advancing Translational Sciences (NCATS)
Hits are enriched below; roughly 3% of the tested compounds scored in any of these assays.
SNCA viab count: GF-AFC viability counterscreen for inhibitors of alpha-synuclein gene (SNCA) expression. HEK-293-SNCA-luc viability, GF-AFC fluorescence, 24 h. Potency, µM (titrated, usually from 57.1 µM), usual class: cytotoxic. 150,000 compounds, 0.12% hits; note: nearly all actives have a fitted effect of over 30% in size
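Cytotoxicity counterscreen: after 24 h compound treatment of genome-edited SNCA-luciferase HEK-293 cells, live-cell protease substrate GF-AFC read by fluorescence after 30 min; activity scaled between DMSO (0%) and medium-only (-100%), curves Hill-fitted.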
IP6K1 inhibitor: Primary qHTS assay for small molecule inhibitors of Inositol hexaphosphate kinase 1 (IP6K1); Inositol hexakisphosphate kinase 1 (Homo sapiens), Q92551; AID 1645851, 2021; 140,000 compounds, 0.81% hits; activity change, % (series mostly up to about 58 µM); IP6K1 kinase, ADP-Glo luminescence, 2 h; stronger effect = lower value; in the data active = activity change below about -25%
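ADP-Glo luminescence measures ADP made by human IP6K1 during a 2 h RT reaction with ATP/IP6 (mix at 1.3 mM/130 uM); top library doses 57.5 and 19.1 uM final.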
KDM5B inhibitor: Primary screen for KDM5B Histone Demethylases FDH-coupled qHTS; Lysine-specific demethylase 5B (Homo sapiens), Q9UGL1; KDM5B demethylase, FDH-coupled NADH fluorescence (FDH is formaldehyde dehydrogenase); Potency, µM (top dose mostly 57.7 µM), hits mostly inhibitors; 220,000 compounds, 2.6% hits; AID 1347165, 2019; note: nearly all actives have a fitted effect of over 70% in size
Target sequence (Q9UGL1 whole entry, looked up): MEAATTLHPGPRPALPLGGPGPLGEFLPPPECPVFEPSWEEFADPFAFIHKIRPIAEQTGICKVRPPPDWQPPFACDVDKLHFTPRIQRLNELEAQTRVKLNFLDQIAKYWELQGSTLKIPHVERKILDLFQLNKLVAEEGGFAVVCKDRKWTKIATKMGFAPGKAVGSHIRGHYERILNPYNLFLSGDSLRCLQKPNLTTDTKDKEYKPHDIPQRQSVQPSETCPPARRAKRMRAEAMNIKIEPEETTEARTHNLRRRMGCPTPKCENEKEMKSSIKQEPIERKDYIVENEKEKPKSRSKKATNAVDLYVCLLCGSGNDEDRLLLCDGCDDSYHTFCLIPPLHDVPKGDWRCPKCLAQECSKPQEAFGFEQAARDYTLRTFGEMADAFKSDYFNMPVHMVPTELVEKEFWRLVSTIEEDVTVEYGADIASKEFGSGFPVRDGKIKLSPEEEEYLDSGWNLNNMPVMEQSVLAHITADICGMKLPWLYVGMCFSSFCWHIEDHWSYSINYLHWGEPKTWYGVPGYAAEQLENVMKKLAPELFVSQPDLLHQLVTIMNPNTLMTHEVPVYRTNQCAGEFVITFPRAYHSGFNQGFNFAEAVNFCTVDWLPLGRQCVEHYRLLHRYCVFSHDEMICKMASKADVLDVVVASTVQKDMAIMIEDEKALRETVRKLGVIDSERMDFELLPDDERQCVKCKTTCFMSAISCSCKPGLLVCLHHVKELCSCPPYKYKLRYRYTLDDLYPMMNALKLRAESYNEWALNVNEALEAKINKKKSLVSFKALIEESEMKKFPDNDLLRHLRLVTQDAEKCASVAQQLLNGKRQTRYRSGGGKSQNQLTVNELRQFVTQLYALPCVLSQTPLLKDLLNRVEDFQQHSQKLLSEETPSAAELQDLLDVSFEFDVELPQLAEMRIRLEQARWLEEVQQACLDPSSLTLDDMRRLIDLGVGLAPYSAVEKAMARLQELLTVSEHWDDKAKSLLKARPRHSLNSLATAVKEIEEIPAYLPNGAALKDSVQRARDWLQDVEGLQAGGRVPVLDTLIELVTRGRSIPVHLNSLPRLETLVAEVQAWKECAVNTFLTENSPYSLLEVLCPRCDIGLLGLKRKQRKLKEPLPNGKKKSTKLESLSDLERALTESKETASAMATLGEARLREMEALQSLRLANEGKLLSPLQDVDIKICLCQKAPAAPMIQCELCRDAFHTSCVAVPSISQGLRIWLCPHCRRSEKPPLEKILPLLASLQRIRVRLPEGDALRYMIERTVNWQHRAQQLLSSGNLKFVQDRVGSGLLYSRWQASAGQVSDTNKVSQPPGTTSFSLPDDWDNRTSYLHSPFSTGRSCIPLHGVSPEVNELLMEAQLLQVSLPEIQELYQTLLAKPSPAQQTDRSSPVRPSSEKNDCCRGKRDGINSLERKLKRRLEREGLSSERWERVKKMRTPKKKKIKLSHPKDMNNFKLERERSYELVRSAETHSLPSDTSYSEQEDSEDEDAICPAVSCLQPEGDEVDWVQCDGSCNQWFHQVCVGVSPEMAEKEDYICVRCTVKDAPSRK
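Coupled FDH/NAD⁺ fluorescence readout. KDM5BΔAP 200 nM final; compound titration, 10 min RT preincubation; substrate mix 12.5 µM H3K4me3, 25 µM 2-OG, 50 µM Fe(II), 100 µM ascorbate, 0.25 mM NAD⁺, 0.25 U/mL FDH; ΔRFU over 30 min.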
SNCA expr inhib: Primary qHTS assay for inhibitors of alpha-synuclein gene (SNCA) expression | Potency, µM (doses to about 57.2 µM), most hits filed as inhibitors | 140,000 compounds, 0.17% hits | AID 1671194, 2021 | HEK-293 SNCA-luciferase knock-in, luminescence, 24 h; note: nearly all actives have a fitted effect of over 45% in size
IP6K1 conf: Confirmatory qHTS assay for small molecule inhibitors of Inositol hexaphosphate kinase 1 (IP6K1); recombinant IP6K1 kinase, ADP-Glo luminescence, 2 h; AID 1645852, 2021; shares compounds with IP6K1 inhibitor; Potency, µM (highest dose often 49 µM), hits mostly inhibitors; 1,200 compounds, 13% hits; note: nearly all actives have a fitted effect of over 65% in size
Each line names hits and unclear results; the compound was inactive in the other large screens (follow-up assays come after a bar, where shown). Unless noted, calls come from the whole dose curve; as a rule, active = well fitted curve in the direction sought with a large enough effect; inconclusive = small, poorly fitted or top-dose-only effect, or another doubt; inactive = no such curve, though single readings can be large; an effect the other way counts as inactive or inconclusive.

CN(C)[C@@H]1C(=O)C(C(N)=O)=C(O)[C@@]2(O)C(=O)C3=C(O)c4c(O)cccc4[C@@](C)(O)[C@H]3C[C@@H]12	IP6K1 inhibitor -75 (no result: KDM5B inhibitor) | IP6K1 conf inactive
COc1cc2c(cc1OCc1ccccc1)NC(=O)C21CCN(c2cnccn2)CC1	IP6K1 inhibitor -29, KDM5B inhibitor 32µM | IP6K1 conf inconclusive
CN(C)[C@@H]1C(=O)C(C(N)=O)=C(O)[C@@]2(O)C(=O)C3=C(O)c4c(O)ccc(Cl)c4[C@@](C)(O)C3C[C@@H]12 (some centres undefined)	none (no result: KDM5B inhibitor, SNCA expr inhib)
N#Cc1cn([C@@H]2O[C@H](CO)[C@H](O)[C@@H]2O)c2ncnc(N)c12	IP6K1 inhibitor -27 (no result: KDM5B inhibitor, SNCA expr inhib) | IP6K1 conf 10µM
O=C(Cc1ccccn1)N1CCN(Cc2ccccc2-c2ccccc2F)CC1	none (no result: KDM5B inhibitor)
CC(=O)O[C@H]1CN2CCC1CC2	SNCA viab count inconclusive (no result: KDM5B inhibitor, SNCA expr inhib)
Cc1cc(SCc2sc(-c3ccc(C(F)(F)F)c(F)c3)nc2C)ccc1OCC(=O)O	IP6K1 inhibitor -30 (no result: KDM5B inhibitor) | IP6K1 conf inconclusive
CN1CCN(C(=O)Cc2c[nH]c3ncc(-c4cccc(OC(F)(F)F)c4)cc23)CC1	IP6K1 inhibitor -53, KDM5B inhibitor 35µM | IP6K1 conf inconclusive
CCCCOC(=O)N1C[C@H](C(=O)OCC)[C@H]2c3ccccc3N(CC3CC3)C(=O)[C@]21C	none (no result: KDM5B inhibitor)
CN1CCN(C(=O)Cc2c[nH]c3ncc(-c4ccccc4Oc4ccccc4)cc23)CC1	IP6K1 inhibitor -28, KDM5B inhibitor 40µM | IP6K1 conf inactive
COc1ccc(CC(=O)N2CCN(Cc3ccccc3-c3ccc(C)c(Cl)c3)CC2)cc1	none (no result: KDM5B inhibitor)
COc1cc2c(cc1OCC1CC1)NC(=O)C21CCN(C(=O)c2cccc(C#N)c2)CC1	IP6K1 inhibitor -27 | IP6K1 conf inactive
COc1ccccc1-c1cc([C@H]2CN3CC[C@H]2C[C@@H]3COC(=O)Nc2ccc(C(C)C)cc2)nc(C)n1	SNCA viab count inconclusive, SNCA expr inhib inconclusive
COc1cc2c(cc1OC1CCCC1)NC(=O)C21CCN(c2cnccn2)CC1	IP6K1 inhibitor -30, KDM5B inhibitor inconclusive, SNCA expr inhib inconclusive | IP6K1 conf inactive
CN1C2CCC1CC(OC(=O)N1Cc3ccccc3NC1=O)C2 (centres undefined)	none (no result: KDM5B inhibitor, SNCA expr inhib)
COP(=S)(OC)SCN1C(=O)c2ccccc2C1=O	IP6K1 inhibitor -37 (no result: KDM5B inhibitor) | IP6K1 conf 18µM
